Source: PubChem BioAssay
CYP2C9 inh – inhibitors of human CYP2C9; inhibition, % at 5 µM; P11712; CYP2C9 Supersomes, luciferin-H conversion, luminescence; hit rate 20% among 96,000;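 active = blocking of liver enzyme CYP2C9 beyond about 50% at 5 µM, limit read from the data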
CYP2C19 inh – blocks human cytochrome P450 2C19; P33261; CYP2C19 Supersomes, luciferin-H EGE luminescence, 30 min; inhibition, % at 5 µM; hit rate 21% among 96,000; AID 778;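 active = CYP2C19 inhibition above a set limit at 5 µM in the primary screen, cut at about 50% in these data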;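 also: plate controls were negative control wells for no effect and 2.5 mM tranylcypromine positive control for full effect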
Pyk2 oligo antag – Pyk2 (human) oligomerization antagonism | Q14289 | Q293 cells, Pyk2 FERM NanoBiT luminescence; stronger effect = lower value | z-score (the deposit names both 25 µM and 10 µM) | hit rate 0.83% among 99,000;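 active = Z-score of -3 or lower, scaled per plate to the spread of control and sample wells; inactive = z-score above -3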;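 also: negative z-score means lost luminescence so less FERM oligomerization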
CYP2C9 act – increases human cytochrome P450 2C9 activity. recombinant CYP2C9, luciferin-H conversion, luminescence; stronger effect = higher value; factor 1 = untreated enzyme, 0 = blocked. AID 1024. hit rate 1.4% among 96,000. activation factor at 5 µM;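 active = activation factor of 2 or more for CYP2C9 at a 5 µM dose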;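 also: 0 = sulfaphenazole-blocked wells and 1 = vehicle-only wells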
CYP2C19 act – increases human CYP2C19 enzyme activity; P33261; AID 1025; 96,000 tested, under 10 active; recombinant CYP2C19, luciferin-H EGE luminescence; stronger effect = higher value; 0 = fully inhibited enzyme, 1 = untreated enzyme; activation factor at 5 µM;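 active = activation factor of at least 2 at 5 µM in the primary screen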;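 also: 0 = wells with 2.5 mM tranylcypromine and 1 = vehicle-only wells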
Cav3 T inh – human Cav3.2 channel inhibition, primary screen; Cav3.2-expressing cells, Fluo-4 calcium fluorescence FDSS; stronger effect = lower value; B-score at 10 µM; hit rate 4% among 100,000;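 active = single-dose well whose peak fluorescence ratio is a statistical outlier from its plate by either plate-standardised score or position-corrected B-score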
* hit, by the source's call. A selection: hits, their analogues and other compounds. The true share with any hit is near 27%.

CC(Sc1nnc(Cc2cccs2)n1C1CCCCC1)C(=O)N1CCc2ccccc21 (stereo not drawn) was read as CYP2C9 inh 76.1*, CYP2C19 inh 77.6*, Pyk2 oligo antag 0.03, CYP2C9 act 0.2, CYP2C19 act 0.2 and Cav3 T inh -6.53*.
`CC(=O)c1cccc(NC(=O)N2CCCC2C(=O)NC2CCCCC2)c1` (stereo not drawn) gave CYP2C9 inh 22.0, CYP2C19 inh 19.6, Pyk2 oligo antag 1.52, CYP2C9 act 0.8, CYP2C19 act 0.8 and Cav3 T inh 0.0305.
COc1cc(N=c2ssnc2Cl)cc(OC)c1 was read as CYP2C9 inh 99.7*, CYP2C19 inh 47.9, Pyk2 oligo antag -0.71, CYP2C9 act 0, CYP2C19 act 0.5 and Cav3 T inh 1.11.
For CCCCCCNC(=O)n1cc(F)c(=O)[nH]c1=O the results were Cav3 T inh -0.665.
Screening O=C1CC(C2CCCO2)C(=O)N1c1ccccc1 (stereo not drawn) returned Pyk2 oligo antag -0.73 and Cav3 T inh 0.468.
`Cc1ccc(-n2c(C)cc(C3N=C(N)Nc4nc5ccccc5n43)c2C)c(C)c1` (stereo not drawn) gave CYP2C9 inh 77.4*, CYP2C19 inh 61.0*, Pyk2 oligo antag 0.46, CYP2C9 act 0.2, CYP2C19 act 0.4 and Cav3 T inh -3.4.
COC(=O)C1=C(C)NC(=O)/C1=C\c1cc(C)n(-c2cc(C)cc(C)c2)c1C was read as CYP2C9 inh 92.3*, CYP2C19 inh 82.3*, Pyk2 oligo antag -0.67, CYP2C9 act 0.1, CYP2C19 act 0.2 and Cav3 T inh -1.71.
`CC(=O)c1cccc(NC(=O)CN(c2ccc(C)cc2)S(=O)(=O)c2cccc3nonc23)c1` gave CYP2C9 inh 71.6*, CYP2C19 inh 46.2, Pyk2 oligo antag -1.11, CYP2C9 act 0.3, CYP2C19 act 0.5 and Cav3 T inh -1.52.
Screening COc1ccc(N2CCN(C(c3nnnn3CCc3ccccc3)C(C)C)CC2)cc1 (stereo not drawn) returned CYP2C9 inh 20.4, CYP2C19 inh 15.1, Pyk2 oligo antag -0.83, CYP2C9 act 0.8, CYP2C19 act 0.8 and Cav3 T inh -1.89.
CCCn1c(Nc2ccccc2C)nc2ccccc21 was read as Pyk2 oligo antag -1.6 and Cav3 T inh -0.0879.
`Cc1ccccc1NC(=O)CSc1nnc(-c2ccoc2C)n1CCc1ccccc1` gave CYP2C9 inh 26.4, CYP2C19 inh 40.3, Pyk2 oligo antag -1.42, CYP2C9 act 0.7, CYP2C19 act 0.6 and Cav3 T inh -2.55.
`O=C(NC(=S)Nc1cccc(Cl)c1N1CCCCC1)c1cccs1` gave CYP2C9 inh 59.3*, CYP2C19 inh 13.7, Pyk2 oligo antag -0.3, CYP2C9 act 0.4, CYP2C19 act 0.9 and Cav3 T inh -2.37.
`O=C(NCCOC(=O)c1cccs1)c1cccnc1` gave CYP2C9 inh 32.7, CYP2C19 inh 60.8*, Pyk2 oligo antag -0.04, CYP2C9 act 0.7, CYP2C19 act 0.4 and Cav3 T inh 0.732.
Screening Cc1cc(N2C(=O)C3CC=CC(C)C3C2=O)no1 (stereo not drawn) returned Pyk2 oligo antag -0.38 and Cav3 T inh 0.301.
COCCn1c(C)cc(C(=O)COC(=O)c2ccc(NC(=O)CC#N)cc2)c1C was read as CYP2C9 inh -13.0, CYP2C19 inh -3.1, Pyk2 oligo antag -0.12, CYP2C9 act 1.1, CYP2C19 act 1 and Cav3 T inh 0.0782.
`Cc1cc(=O)oc2cc(OCC(=O)NCc3ccco3)ccc12` gave Pyk2 oligo antag -0.07 and Cav3 T inh 0.00107.
`Cn1cccc1C(=O)C(=O)Nc1cccc(Cl)c1Cl` gave CYP2C9 inh -99.1, CYP2C19 inh 28.1, Pyk2 oligo antag 0.46, CYP2C9 act 2*, CYP2C19 act 0.7 and Cav3 T inh 0.573.
Screening CCc1ccc(Nc2nnc(SCc3cc(=O)n4ccsc4n3)s2)cc1 returned CYP2C9 inh 35.6, CYP2C19 inh 33.1, Pyk2 oligo antag -1.55, CYP2C9 act 0.6 and CYP2C19 act 0.7.
Screening C=CCn1c(COc2ccccc2F)nnc1SCC(=O)Nc1cc2oc3ccccc3c2cc1OC returned CYP2C9 inh 41.9, CYP2C19 inh 20.7, Pyk2 oligo antag 0.54, CYP2C9 act 0.6, CYP2C19 act 0.8 and Cav3 T inh -0.701.
Screening O=C(NCCc1ccccn1)C1CC(=O)N(Cc2ccccc2Cl)C1 (stereo not drawn) returned CYP2C9 inh -33.7, CYP2C19 inh 68.1*, Pyk2 oligo antag 0.24, CYP2C9 act 1.3, CYP2C19 act 0.3 and Cav3 T inh 0.0259.
For Cc1noc(C)c1COC(=O)CCN1c2ccccc2Sc2ccccc21 the results were CYP2C9 inh 97.9*, CYP2C19 inh 88.2*, Pyk2 oligo antag 0.69, CYP2C9 act 0, CYP2C19 act 0.1 and Cav3 T inh -4.2.
